A short description of experiment [1]: small molecules captured by biotinylated probe aFSTL3 – biochemical, small-molecule microarray, fluorescence 635/667, stem cell growth factor project, primary screen (AID 1064).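 Also: measures binding of the biotinylated anti-FSTL3 antibody to printed compounds.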 Particulars: higher = more signal.
The nature of experiment [2]: binders from COS7 lysate, DM2A8 probe, primary screen, torsin A project, cell lysate, small-molecule microarray, fluorescence 635/667 (AID 1065). The settings on record: higher = more signal, COS7 lysate expressing mutant human TOR1A.
A short description of experiment [3]: small molecules captured by biotinylated probe aFGF2 – biochemical, small-molecule microarray, fluorescence 635/667, stem cell growth factor project, primary screen (AID 1067).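 Also: measures binding of biotinylated aFGF2 protein to printed compounds on slides; z-score merges feature fluorescence and signal-to-noise across triplicate slides.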 Particulars: higher = more signal.
A short description of experiment [4]: small molecules captured by biotinylated probe aFGF10 – biochemical, small-molecule microarray, fluorescence 635/667, stem cell growth factor project, primary screen (AID 1071).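 Also: score merges 667 nm spot intensity and signal to noise from triplicate slides.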 Particulars: higher = more signal.
In experiment [5] the target is Neurogenic locus notch homolog protein 2 (Homo sapiens) (UniProt Q04721). Kind of experiment: small molecules binding Notch2 protein – biochemical, small-molecule microarray, 635 nm fluorescence, stem cell growth factors, primary screen (AID 1073). The settings on record: higher = more signal.
The target of experiment [6] is Pro-neuregulin-1, membrane-bound isoform (Homo sapiens) (UniProt Q02297). Kind of experiment: small molecules binding neuregulin-1 protein – biochemical, small-molecule microarray, fluorescence 635/667, psychiatric disease protein project, primary screen (AID 1075).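 Also: score combines 667 nm spot fluorescence with signal to noise.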 Particulars: NRG1 binding, 635 nm fluorescence, higher = more signal.
The test system of experiment [7] is Neuregulin-1 EGF-like domain. In words: small molecules binding NRG1 EGF domain – biochemical, small-molecule microarray, 635 nm fluorescence, primary screen (AID 1081).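 Also: binding of the protein to compounds printed on small-molecule microarray slides.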 Particulars: higher = more signal.
The nature of experiment [8]: FRG1 expression reporter modulators in myotubes – cell-based, C2C12 myotubes, firefly/Renilla luciferase, luminescence, FRG1 inhibition for FSHD, primary screen (AID 1084). Particulars: FRG1 promoter luciferase, higher = more signal, called active from +8 up or from −8 down.
A short description of experiment [9]: small molecules captured by biotinylated probe aFST – biochemical, small-molecule microarray, fluorescence 635/667, stem cell growth factor project, primary screen (AID 1086).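 Also: score merges 667 nm fluorescence with signal-to-noise of each printed compound spot.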 Particulars: higher = more signal.
Experiment [10] can be described thus: binders of probe aHhip on microarray, primary screen, stem cell growth factor project, biochemical, small-molecule microarray, fluorescence 635/667 (AID 1087).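 Also: score merges spot fluorescence at 667nm with spot signal to noise ratio.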 Particulars: higher = more signal.
Experiment [11] concerns PRMT1 (protein arginine N-methyltransferase 1). Kind of experiment: small molecules binding arginine methyltransferase PRMT1 – biochemical, small-molecule microarray, 635 nm fluorescence, primary screen (AID 1088).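 Also: binding of Prmt1 protein to compounds spotted on small-molecule microarray slides.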 Particulars: higher = more signal.
The nature of experiment [12]: growth effects on S. cerevisiae YJM789 – YJM789 clinical isolate, OD600, 24 h, basal, primary screen (AID 1089).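 Also: growth of clinical yeast isolate S. cerevisiae YJM 789 seeded 1000 cells per well; test concentration not given here.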 Particulars: higher = more signal, called active from +8 up or from −8 down.
The nature of experiment [13]: S. pombe growth modifiers, basal conditions – strain 972, OD600, 24 h, no modulator, primary screen (AID 1090).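 Also: basal condition with compound alone and no growth modifier present; test concentration not given here.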 The settings on record: S. pombe 972 growth, higher = more signal, called active from +8 up or from −8 down.
Experiment [14] can be described thus: budding yeast growth modifiers under rapamycin – strain BY4716, OD600, 96 h, primary screen (AID 1091). Also: test concentration not given here. Particulars: S. cerevisiae BY4716 + rapamycin, higher = more signal, called active from +8 up or from −8 down.
Experiment [15] addresses Torsin-1A-interacting protein 2 (Homo sapiens) (UniProt Q8NFQ8). In words: small molecules binding lysate-expressed LULL1 – cell lysate, human LULL1 lysate, 635/667 nm fluorescence, primary screen (AID 1092).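 Also: probe is lysate of COS7 cells overexpressing human LULL1; score merges per-feature 667 nm fluorescence with signal-to-noise.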 The settings on record: small-molecule microarray, hLULL1 lysate binding, 635 nm fluorescence; higher = more signal.
Experiment [16] in a line: optical density change of DRC41 E. coli – strain DRC41, OD650, 24 h, E. coli filamentation project, primary screen (AID 1093).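 Also: MC1000 strain lacking acrAB efflux and sulA so SOS filamentation is blocked; test concentration not given here.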 Particulars: E. coli DRC41 growth, higher = more signal, called active from +8 up or from −8 down.
The nature of experiment [17]: probe aLefty2 binding to arrayed compounds – biochemical, biotinylated probe, 635/667 nm fluorescence, primary screen (AID 1094).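 Also: score merges spot fluorescence near 667 nm with spot signal-to-noise ratio.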 Particulars: small-molecule microarray, higher = more signal.
Experiment [18] relates to Noggin (protein binding on small-molecule microarray). In words: small molecules binding Noggin protein – biochemical, 635/667 nm fluorescence, primary screen (AID 1095).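 Also: score merges 667 nm feature fluorescence with signal to noise over triplicate slides.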 Particulars: 635 nm fluorescence, higher = more signal.
Experiment [19] concerns the target Neurogenic locus notch homolog protein 3 (Homo sapiens) (UniProt Q9UM47). Kind of experiment: small molecules binding NOTCH3 protein – biochemical, 635/667 nm fluorescence, primary screen (AID 1096). The settings on record: small-molecule microarray, 635 nm fluorescence, higher = more signal.
A short description of experiment [20]: probe aEGFR binding to arrayed compounds – biochemical, biotinylated probe, 635/667 nm fluorescence, primary screen (AID 1097).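 Also: probe is a biotinylated anti-EGFR antibody binding compounds printed on slides; score combines fluorescence near 667 nm and signal to noise of each spot.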 Particulars: small-molecule microarray, higher = more signal.

Calls of active or inactive are those of the source.

Pro-neuregulin-1, membrane-bound isoform (Homo sapiens), sequence (Q02297 whole entry, looked up, the tested form may be a part, canonical isoform): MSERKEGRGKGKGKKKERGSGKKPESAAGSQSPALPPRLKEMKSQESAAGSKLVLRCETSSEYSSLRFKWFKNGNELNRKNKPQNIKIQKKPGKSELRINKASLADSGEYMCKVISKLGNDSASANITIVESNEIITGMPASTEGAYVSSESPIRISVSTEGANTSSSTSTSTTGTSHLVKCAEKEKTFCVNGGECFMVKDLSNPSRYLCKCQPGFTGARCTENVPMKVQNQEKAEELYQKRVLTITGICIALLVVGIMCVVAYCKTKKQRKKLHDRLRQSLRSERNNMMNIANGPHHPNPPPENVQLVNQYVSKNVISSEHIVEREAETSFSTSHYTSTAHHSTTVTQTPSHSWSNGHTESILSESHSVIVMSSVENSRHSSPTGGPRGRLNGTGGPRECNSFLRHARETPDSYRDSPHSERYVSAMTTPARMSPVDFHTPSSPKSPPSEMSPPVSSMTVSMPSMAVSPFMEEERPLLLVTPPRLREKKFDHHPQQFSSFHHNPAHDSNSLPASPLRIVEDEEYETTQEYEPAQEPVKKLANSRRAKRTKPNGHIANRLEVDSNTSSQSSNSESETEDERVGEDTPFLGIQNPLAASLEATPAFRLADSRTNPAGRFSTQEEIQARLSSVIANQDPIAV
Torsin-1A-interacting protein 2 (Homo sapiens), sequence (Q8NFQ8 whole entry, looked up): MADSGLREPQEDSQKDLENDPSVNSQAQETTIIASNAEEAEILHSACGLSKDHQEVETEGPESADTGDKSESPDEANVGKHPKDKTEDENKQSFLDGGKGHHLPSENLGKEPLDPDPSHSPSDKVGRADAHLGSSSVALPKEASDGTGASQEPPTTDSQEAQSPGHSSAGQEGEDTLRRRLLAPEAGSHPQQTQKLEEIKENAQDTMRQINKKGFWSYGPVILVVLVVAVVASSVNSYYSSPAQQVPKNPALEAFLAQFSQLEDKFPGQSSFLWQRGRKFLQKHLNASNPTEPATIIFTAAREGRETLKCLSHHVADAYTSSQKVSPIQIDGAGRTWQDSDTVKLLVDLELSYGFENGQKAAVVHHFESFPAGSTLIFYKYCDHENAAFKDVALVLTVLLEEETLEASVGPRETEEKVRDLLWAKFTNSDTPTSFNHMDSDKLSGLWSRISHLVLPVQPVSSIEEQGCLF
Neurogenic locus notch homolog protein 3 (Homo sapiens), sequence (Q9UM47 whole entry, looked up): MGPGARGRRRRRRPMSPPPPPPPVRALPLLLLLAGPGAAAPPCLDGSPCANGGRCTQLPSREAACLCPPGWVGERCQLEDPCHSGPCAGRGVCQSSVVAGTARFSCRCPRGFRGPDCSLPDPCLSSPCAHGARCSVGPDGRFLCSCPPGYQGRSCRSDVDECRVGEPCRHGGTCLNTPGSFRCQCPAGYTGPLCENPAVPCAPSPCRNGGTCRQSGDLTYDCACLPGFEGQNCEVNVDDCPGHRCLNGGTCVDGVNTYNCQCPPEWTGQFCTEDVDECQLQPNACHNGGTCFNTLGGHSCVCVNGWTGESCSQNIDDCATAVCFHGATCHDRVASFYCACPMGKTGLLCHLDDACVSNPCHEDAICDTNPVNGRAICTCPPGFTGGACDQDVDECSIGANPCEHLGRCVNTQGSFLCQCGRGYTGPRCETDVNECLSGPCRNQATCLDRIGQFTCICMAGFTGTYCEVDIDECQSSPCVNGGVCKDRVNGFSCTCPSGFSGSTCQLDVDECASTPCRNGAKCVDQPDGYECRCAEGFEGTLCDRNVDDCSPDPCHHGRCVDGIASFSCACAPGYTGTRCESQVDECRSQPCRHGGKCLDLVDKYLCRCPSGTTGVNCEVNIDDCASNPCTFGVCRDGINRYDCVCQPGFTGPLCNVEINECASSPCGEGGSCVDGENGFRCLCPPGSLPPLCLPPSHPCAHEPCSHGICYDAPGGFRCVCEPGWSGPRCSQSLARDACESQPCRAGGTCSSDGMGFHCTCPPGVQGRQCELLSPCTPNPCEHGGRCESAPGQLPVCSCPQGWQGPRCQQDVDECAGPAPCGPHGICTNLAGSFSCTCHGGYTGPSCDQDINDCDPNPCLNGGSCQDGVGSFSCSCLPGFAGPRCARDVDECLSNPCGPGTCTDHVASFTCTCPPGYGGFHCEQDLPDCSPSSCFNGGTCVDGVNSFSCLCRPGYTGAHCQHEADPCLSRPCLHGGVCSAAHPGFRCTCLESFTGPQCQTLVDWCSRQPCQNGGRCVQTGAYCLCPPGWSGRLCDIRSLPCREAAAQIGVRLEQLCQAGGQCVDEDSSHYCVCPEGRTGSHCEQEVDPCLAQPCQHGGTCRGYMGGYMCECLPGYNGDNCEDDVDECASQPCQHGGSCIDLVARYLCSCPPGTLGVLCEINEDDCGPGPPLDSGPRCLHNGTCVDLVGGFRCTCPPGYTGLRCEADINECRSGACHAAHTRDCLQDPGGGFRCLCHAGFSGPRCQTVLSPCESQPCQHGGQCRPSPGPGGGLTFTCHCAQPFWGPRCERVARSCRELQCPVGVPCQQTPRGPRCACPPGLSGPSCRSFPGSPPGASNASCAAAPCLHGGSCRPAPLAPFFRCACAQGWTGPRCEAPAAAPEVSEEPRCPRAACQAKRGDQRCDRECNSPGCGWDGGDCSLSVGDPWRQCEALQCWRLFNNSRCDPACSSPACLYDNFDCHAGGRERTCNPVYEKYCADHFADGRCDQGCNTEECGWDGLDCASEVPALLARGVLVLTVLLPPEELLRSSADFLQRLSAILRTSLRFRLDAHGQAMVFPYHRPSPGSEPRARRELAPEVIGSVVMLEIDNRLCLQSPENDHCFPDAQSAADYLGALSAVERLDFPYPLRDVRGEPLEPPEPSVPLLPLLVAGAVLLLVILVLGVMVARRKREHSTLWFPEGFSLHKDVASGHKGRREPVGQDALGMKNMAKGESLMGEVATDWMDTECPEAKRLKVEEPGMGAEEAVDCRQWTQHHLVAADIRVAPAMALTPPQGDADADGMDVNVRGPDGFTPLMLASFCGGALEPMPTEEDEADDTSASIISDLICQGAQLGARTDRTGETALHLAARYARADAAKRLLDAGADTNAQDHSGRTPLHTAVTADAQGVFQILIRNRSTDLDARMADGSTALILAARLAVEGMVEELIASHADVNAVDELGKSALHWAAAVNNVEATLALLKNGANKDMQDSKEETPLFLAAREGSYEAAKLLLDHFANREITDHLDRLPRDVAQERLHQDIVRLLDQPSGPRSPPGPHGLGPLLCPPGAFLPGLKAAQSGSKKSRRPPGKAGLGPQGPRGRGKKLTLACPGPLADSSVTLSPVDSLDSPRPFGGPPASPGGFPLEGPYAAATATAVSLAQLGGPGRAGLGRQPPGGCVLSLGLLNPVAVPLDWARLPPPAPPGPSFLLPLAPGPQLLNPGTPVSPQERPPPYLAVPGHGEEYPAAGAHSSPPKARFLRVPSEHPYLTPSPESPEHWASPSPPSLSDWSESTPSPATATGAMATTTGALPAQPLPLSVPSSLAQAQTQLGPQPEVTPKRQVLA

Take `O=C1C2=CC[C@H]3C(=O)N(Cc4ccccc4)C(=O)[C@H]3[C@H]2[C@H](O)[C@@H]2O[C@H]12`: the composite z-score in experiment [1] was -0.291; in [2], -0.339; in [3], -0.132; in experiment [4], 0.011; in experiment [5], 0.0297; in [6], -0.0087. In addition, the composite z-score in [7] was 0.281; in experiment [9], -0.351; in experiment [10], 0.176; in experiment [11], 0.0864; in experiment [15], -1.23; in experiment [17], -0.185. Also, the figures for the composite z-score in [18], in experiment [19] and in [20] were -0.0873, -0.95 and -0.125, respectively. For the same compound, the z-score in [8] was 6.64 (inactive); in experiment [12] it was -0.733 (inactive); in [13] it was -2.12 (inactive); in [14], -0.213 (inactive); in experiment [16], -0.559 (inactive).
Regarding `O=C1C=C[C@@H](O)[C@@H]2[C@@H]3C(=O)N(C4CCCCC4)C(=O)[C@@H]3CC[C@@H]12`, the composite z-score in experiment [1] was 0.585; in [2] it was 0.0002; in [3], -0.189; in experiment [4], 0.442; in experiment [5] it was 0.545; in experiment [6], 0.305. Further, the composite z-score in experiment [7] is 0.968; in [9], 0.265; in experiment [10] it was 0.0373; in experiment [11], 0.299; in [15], 0.548; in [17], -0.0678. For the same compound, the composite z-score in experiment [18] was found to be 0.277; in experiment [19] it was 0.818; in experiment [20], 0.0587. Moreover, the z-score is -0.325 (inactive) in experiment [8]; 0.126 (inactive) in experiment [12]; -1.32 (inactive) in [13]; -1.27 (inactive) in [14]; -0.115 (inactive) in [16].
On to `CCOC(=O)[C@H](CC(C)C)NC(=O)CCC1CC(OC(=O)NCc2ccc3c(c2)OCO3)CC2(CCCC(COC(=O)NCCOc3ccccc3)O2)O1` (stereo not given in full), for which the composite z-score was -0.538 in experiment [1]; 0.143 in [2]; -0.11 in [3]; 0.652 in experiment [4]; 1.36 in experiment [5]; 0.843 in experiment [6]. For the same compound, the composite z-score was 0.943 in experiment [7]; 0.0762 in experiment [9]; 0.276 in [10]; 1.17 in experiment [11]; 1.68 in experiment [15]; -0.0928 in experiment [17]. Also, the composite z-score was 0.878 in experiment [18], 1.11 in [19] and -0.013 in experiment [20]. Besides, the z-score in experiment [8] was 0.929 (inactive); in experiment [12] it was -0.337 (inactive); in experiment [13], 0.774 (inactive); in experiment [14], -0.211 (inactive); in [16] it was 0.097 (inactive).
As for `COC(=O)CC=C[C@@H](C)[C@@H](C=NOC[C@@H](O)[C@H]1O[C@@H]2OC(C)(C)O[C@@H]2[C@H]1O)OC`, the composite z-score was 0.354 in [1]; 0.937 in experiment [2]; -0.0996 in [3]; 0.197 in [4]; 0.427 in [5]; -0.0348 in experiment [6]. Moreover, the composite z-score was 0.205 in [7]; -0.456 in [9]; 0.221 in [10]; 0.297 in experiment [11]; 0.31 in experiment [15]; -0.183 in experiment [17]. The results for the composite z-score in [18], in experiment [19] and in [20] were 0.505, 0.845 and 0.0536, respectively. The z-score is 0.195 (inactive) in [8]; 0.439 (inactive) in [12]; 0.429 (inactive) in experiment [13]; 0.303 (inactive) in [14]; -0.125 (inactive) in [16].
For `C[C@H]1CC[C@H]2C(=O)N[C@H](Cc3ccccc3)C(=O)N2[C@@H]1c1ccccc1`, the composite z-score is -0.335 in experiment [1]; 0.524 in experiment [2]; -0.0893 in experiment [3]; 0.412 in experiment [4]; 0.301 in experiment [5]; -0.717 in experiment [6]. Also, the composite z-score is 0.366 in experiment [7]; 0.0175 in experiment [9]; -0.13 in experiment [10]; -0.0481 in experiment [11]; 0.217 in [15]; -0.17 in [17]. Also, the composite z-score was 0.413 in experiment [18], -0.304 in experiment [19] and -0.0794 in [20]. Besides, the z-score was 1.33 (inactive) in [8]; 0.492 (inactive) in [12]; 0.0432 (inactive) in experiment [13]; -0.489 (inactive) in [14]; 0.805 (inactive) in [16].
As to `O=C1[C@H]2[C@H]3[C@H](O)[C@H](O)CC(=NO[C@@H]4O[C@H](CO)[C@@H](O)[C@H](O)[C@H]4O)[C@H]3CC[C@H]2C(=O)N1C[C@@H]1CCCO1`, the composite z-score in [1] is -0.151; in [2], 1.07; in experiment [3], -0.121; in experiment [4] it was 0.126; in experiment [5], 0.57; in [6] it was -0.506. Also, the composite z-score was -0.744 in experiment [7]; 0.045 in experiment [9]; -0.0994 in [10]; -0.099 in experiment [11]; -0.162 in [15]; 0.0136 in experiment [17]. Moreover, the composite z-score in experiment [18] is 0.379; in [19], 0.0492; in [20], -0.0578. Further, the z-score in experiment [8] was 0.189 (inactive); in experiment [12], 0.539 (inactive); in [13], 0.944 (inactive); in experiment [14] it was 0.734 (inactive); in experiment [16], 0.457 (inactive).

The record behind these values is PubChem BioAssay.
